SNCA viab count: reduces viability of HEK-293 SNCA reporter cells | Potency, µM (doses to about 57.1 µM), for the others: at the highest dose activity change, negative = cytotoxicity, usual class: cytotoxic | HEK-293-SNCA-luc viability, GF-AFC fluorescence, 24 h | actives 0.12% (n = 150,000) | AID 1671193;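 further: 0% = DMSO-treated cells and -100% = medium-only wells without cells; nearly all actives have a fitted effect of over 30% in size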
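Cytotoxicity counterscreen: after 24 h compound treatment of genome-edited SNCA-luciferase HEK-293 cells, live-cell protease substrate GF-AFC read by fluorescence after 30 min; activity scaled between DMSO (0%) and medium-only (-100%), curves Hill-fitted.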
3T3 cytotox: NIH 3T3 cell cytotoxicity. Potency, µM (highest dose often 96.7 µM), without a hit: at the highest dose activity change, negative = cytotoxicity, usual class: inhibitors. actives 4.3% (n = 94,000). NIH 3T3 viability, CellTiter-Glo ATP luminescence, 48-72 h; further: nearly all actives have a fitted effect of over 55% in size
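Mouse fibroblast NIH 3T3 cells, 400 per well, received compound via pintool and were incubated for 48 or 72 hr prior to CellTiter-Glo ATP luminescence measurement.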
SNCA expr inhib: inhibitors of alpha-synuclein (SNCA) gene expression. HEK-293 SNCA-luciferase knock-in, luminescence, 24 h. Potency, µM (series often up to 57.2 µM), for inactives: top-dose activity change, negative = inhibition, most hits filed as inhibitors. actives 0.17% (n = 140,000);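 further: plate controls were DMSO cells for no effect and cell-free wells for full effect; nearly all actives have a fitted effect of over 45% in size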
HEK cytotox: cytotoxic compounds in HEK 293 cells; HEK 293 viability, ATP luminescence (CellTiter-Glo), 48-72 h; Potency, µM (doses to about 115 µM), for inactives: top-dose activity change, negative = cytotoxicity, hits mostly inhibitors; actives 6.6% (n = 94,000); AID 1345083; further: nearly all actives have a fitted effect of over 60% in size
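Pintool-delivered compounds were incubated with HEK 293 cells (250 cells/well) at 37 degree Celsius for 48 or 72 hr. ATP-dependent luminescence (CellTiter-Glo) then reported remaining viable cells.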
Luciferase inh: inhibitors of firefly (Photinus pyralis) luciferase; P08659; purified P. pyralis luciferase, luminescence, biochemical; Potency, µM (titrated, usually from 115 µM), actives largely listed as inhibitors; actives 2.5% (n = 76,000); further: nearly all actives have a fitted effect of over 65% in size
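Purified 10nM P. pyralis luciferase with 10uM D-luciferin and 10uM ATP in 50mM Tris acetate pH 7.5, 10mM Mg acetate, 0.01% Tween-20, 0.05% BSA. qHTS titration; luminescence read by CCD imager.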
hNpr1 antagonist: human Npr1 receptor antagonism; Potency, µM (highest dose often 46.3 µM), without a hit: at the highest dose activity change, negative = inhibition, most hits filed as inhibitors; P16066; actives 1.6% (n = 76,000); HEK293 hNpr1 GloSensor cGMP, ANP-stimulated luminescence; calls by dose curve; further: nearly all actives have a fitted effect of over 60% in size
Target sequence (P16066 whole entry, looked up): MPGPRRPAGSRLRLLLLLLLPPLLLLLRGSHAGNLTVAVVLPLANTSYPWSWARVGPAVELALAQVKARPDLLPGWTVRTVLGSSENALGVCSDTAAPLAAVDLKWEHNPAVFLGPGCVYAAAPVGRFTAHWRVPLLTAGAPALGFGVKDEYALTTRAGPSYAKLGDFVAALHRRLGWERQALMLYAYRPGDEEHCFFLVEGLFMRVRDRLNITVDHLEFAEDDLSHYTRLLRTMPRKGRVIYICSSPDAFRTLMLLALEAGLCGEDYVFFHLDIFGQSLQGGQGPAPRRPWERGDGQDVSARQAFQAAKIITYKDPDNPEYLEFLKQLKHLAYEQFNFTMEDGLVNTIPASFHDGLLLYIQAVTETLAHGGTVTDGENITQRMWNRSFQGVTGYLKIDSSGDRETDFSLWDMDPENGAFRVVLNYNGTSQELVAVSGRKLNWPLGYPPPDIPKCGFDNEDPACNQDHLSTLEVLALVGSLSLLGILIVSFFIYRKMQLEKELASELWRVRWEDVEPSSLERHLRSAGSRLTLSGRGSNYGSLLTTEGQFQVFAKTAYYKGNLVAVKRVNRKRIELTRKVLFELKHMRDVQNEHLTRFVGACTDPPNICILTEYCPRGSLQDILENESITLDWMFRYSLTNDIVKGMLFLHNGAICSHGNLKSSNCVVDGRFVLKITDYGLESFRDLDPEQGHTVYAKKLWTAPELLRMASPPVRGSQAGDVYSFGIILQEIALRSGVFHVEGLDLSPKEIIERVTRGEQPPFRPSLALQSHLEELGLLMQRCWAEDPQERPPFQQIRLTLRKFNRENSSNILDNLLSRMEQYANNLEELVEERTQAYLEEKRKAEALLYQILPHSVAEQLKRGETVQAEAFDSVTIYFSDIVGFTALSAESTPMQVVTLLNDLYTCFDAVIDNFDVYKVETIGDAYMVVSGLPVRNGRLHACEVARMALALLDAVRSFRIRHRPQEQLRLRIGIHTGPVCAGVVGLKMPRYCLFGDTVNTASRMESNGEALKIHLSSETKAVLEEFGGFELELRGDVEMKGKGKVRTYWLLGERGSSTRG
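HEK293 cells stably expressing human Npr1 and cGMP GloSensor pGS-40F, loaded 2 h with 2% GloSensor reagent, given compound 30 min at room temperature. Luminescence read before and 20 min after 0.1 nM hNppA.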
* hit, by the source's call; [ ] = dose if it differs, or a comment. Sampled rows, rich in hits. Any-hit rate of the full collection: about 7.4%. Unless noted, the call rests on the fitted dose curve; in most records, active means well fitted curve in the direction sought with a large enough effect; inconclusive means small, poorly fitted or top-dose-only effect, or another doubt; inactive means no such curve, though single readings can be large; an effect the other way counts as inactive or inconclusive. Unless noted, on the % scale 0 is the no-effect control and ±100 the full control effect; potency means the concentration at half of the fitted maximal effect.

Results for Cc1cnc(C)c(-c2cc(O)c3c(c2)CN(C(=O)c2ccncn2)CCO3)n1 ?
SNCA viab count: 1%; 3T3 cytotox: -19%; SNCA expr inhib: -5%; HEK cytotox: -1%; Luciferase inh: inactive; hNpr1 antagonist: 1%

How did COCC(=O)N1CC(CNc2ccccc2)C2(C1)CN(c1ccccc1)C2 (stereo unspecified) do in these assays?
SNCA viab count: -5%[87.6 µM]; 3T3 cytotox: -14%[138 µM]; SNCA expr inhib: 22%[87.6 µM]; HEK cytotox: inconclusive; Luciferase inh: inactive; hNpr1 antagonist: -20%[70.6 µM]

Results for CC(=O)c1ccc(NC(=O)CN2C(=O)NC3(CCC(C(C)(C)C)CC3)C2=O)cc1 (stereo unspecified) ?
SNCA viab count: -3%; 3T3 cytotox: inconclusive; SNCA expr inhib: -8%; HEK cytotox: inconclusive; Luciferase inh: inactive; hNpr1 antagonist: -1%

What do the screens show for `COc1ccc(C(=O)NC2CCCN(c3cc(-c4ccccc4)[nH]n3)C2)cc1F` (stereo unspecified)?
SNCA viab count: -19%; 3T3 cytotox: 16µM*; SNCA expr inhib: -4%; HEK cytotox: inconclusive; Luciferase inh: inconclusive; hNpr1 antagonist: -26%

What do the screens show for `COc1cccc(-c2ncc3c(n2)OCCN(CC2CC2)C3=O)c1OC`?
SNCA viab count: 4%[87.6 µM]; 3T3 cytotox: 89µM*; SNCA expr inhib: 21%[87.6 µM]; HEK cytotox: -27%[172 µM]; Luciferase inh: inactive; hNpr1 antagonist: 3%[70.6 µM]

What do the screens show for `O=C(C1CCCN([S+](=O)([O-])c2cccs2)C1)N1CCC(c2nc3ccncc3[nH]2)CC1` (stereo unspecified)?
SNCA viab count: 10%; 3T3 cytotox: -22%; SNCA expr inhib: 5%; HEK cytotox: 3%

How did c1ccc(Nc2ncncc2-c2ccoc2)cc1 do in these assays?
SNCA viab count: 2%; SNCA expr inhib: 0%

How did O=C(Nc1cnc(-c2ccc(Cl)cc2)nc1)c1cccs1 do in these assays?
SNCA viab count: 2%; 3T3 cytotox: 0%; SNCA expr inhib: 111%; HEK cytotox: 12%; Luciferase inh: inconclusive; hNpr1 antagonist: -2%

How did COc1ccccc1-c1ccc(C(=O)N2CCC(NC(=O)NC(C)C)CC2)cc1 do in these assays?
SNCA viab count: -8%[12.5 µM]; 3T3 cytotox: inconclusive; SNCA expr inhib: 2%; HEK cytotox: inconclusive

How did CCN1C(=O)C2CC3(CCN(C(=O)c4ccc(Cc5c(C)noc5C)o4)CC3)CN2C1=O (stereo unspecified) do in these assays?
SNCA viab count: 7%; 3T3 cytotox: 2%; SNCA expr inhib: 24%; HEK cytotox: -4%

How did CC1CCC(NC(=O)c2cc3n(n2)CC(c2ccc4c(c2)OCO4)OC3)CC1 (stereo unspecified) do in these assays?
SNCA viab count: -5%; 3T3 cytotox: inconclusive; SNCA expr inhib: 21%; HEK cytotox: 22µM*; Luciferase inh: inactive; hNpr1 antagonist: -9%

How did Cc1ccccc1CC(=O)Nc1ccc2ncnc(N3CCCCC3)c2c1 do in these assays?
SNCA viab count: -30%; 3T3 cytotox: inconclusive; SNCA expr inhib: inconclusive; HEK cytotox: 40µM*; Luciferase inh: inactive; hNpr1 antagonist: -7%

Results for Cc1ccc(Nc2ccnc(N3CCC(NC(=O)c4ccc(Cl)nc4)CC3)n2)cc1 ?
SNCA viab count: -9%; 3T3 cytotox: 40µM*; SNCA expr inhib: 6%; HEK cytotox: 40µM*

How did COc1ccc(S(=O)(=O)Nc2cnc3c(c2)CCC3)cc1 do in these assays?
SNCA viab count: 2%; 3T3 cytotox: inconclusive; SNCA expr inhib: -7%; HEK cytotox: inconclusive

How did CCN1c2cc(C(=O)Nc3ccc(Cl)c(Cl)c3)ccc2C(=O)N2CCCCCC21 (stereo unspecified) do in these assays?
SNCA viab count: -2%[12.5 µM]; 3T3 cytotox: 45µM*; SNCA expr inhib: inconclusive; HEK cytotox: inconclusive; Luciferase inh: inactive; hNpr1 antagonist: -2%
